Assay [1] deals with Cytochrome P450 1A2 (Homo sapiens) (UniProt P05177). The experiment in a line: p450-cyp1a2 (AID 410; calls by dose curve; note: potency is the fitted concentration of half-maximal effect). Put shortly:
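Luminescent readout of luciferin formed from Luciferin-ME by human CYP1A2; data normalized against complete inhibition by 57 uM furafylline. Enzyme 20nM, substrate 100uM at Km, 100mM KPO4 buffer, 60 min reaction at room temperature.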

Assay [2] concerns the target Glucocorticoid receptor (Homo sapiens) (UniProt P04150). The experiment in a line: GR-GFP Redistribution (AID 450;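 active = compounds whose dose series gives a full or clear partial fitted curve of increased nuclear translocation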; note: potency is the fitted concentration of half-maximal effect).
For assay [3] the target is unchanged. The assay can be described thus: GR-EFC Redistribution (AID 451; calls by dose curve; note: potency is the fitted concentration of half-maximal effect). The settings on record: CHO-K1 GR-EFC translocation, beta-gal luminescence, 2 h. The gist of the method: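 CHO-K1 cells expressing nuclear EA and GR-ED fragments of b-gal; compounds titrated up to 46 uM final, 2 h at 37 C. GR nuclear translocation read as complemented b-gal luminescence after 1 h RT detection.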

Assay [4] deals with Mitogen-activated protein kinase 10 (Mus musculus) (UniProt Q61831). The experiment in a line: JNK3 AlphaScreen Assay (AID 530; active = well fitted curve in either direction with a large enough effect, not every such curve was filed as active;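 note: kinase came from lysate of stimulated human HepG2 cells; signal reports phosphorylation of biotinylated GST-cJun 1-79 at Ser73 with 10 µM ATP; series mostly up to about 57 µM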). Put shortly: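 Pre-activated (IL-1β/TNFα) JNK3 in HepG2 lysates phosphorylates biotin-GST-cJun(1-79), 10 uM ATP; anti-phospho-cJun(Ser73) AlphaScreen read at room temperature, pH 7.6 Tris buffer. Compounds pre-incubated 15 min as titrations.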
(In general: Alpha assays give light when donor and acceptor beads are brought close together.)

The target in assay [5] is 3',5'-cyclic-AMP phosphodiesterase 4B (Homo sapiens) (UniProt Q07343). The experiment in a line: qHTS Assay for Inhibitors of PDE-IV (AID 607; active = well fitted activation curve with a large enough effect in the main read-out, with a control signal flat, not every such curve was filed as active). Put shortly: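 The readout is membrane depolarisation from a cAMP-sensing CNG channel, detected with a potential dye at ex 535/em 590. Cells were HEK293-derived (endogenous PDE-IV) at 1000 cells/well, titrated up to 22.9 uM final.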
For orientation: In qHTS, concentration-response curves come from the screen itself.

Assay [6] addresses Ubiquitin carboxyl-terminal hydrolase 1 (Homo sapiens) (UniProt O94782). The experiment in a line: Inhibitors of USP1/UAF1: Pilot qHTS (AID 504865).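 Note: rhodamine fluorescence freed from ubiquitin-rhodamine substrate followed over time; top concentration of the series differs between compounds; nearly all actives have a fitted effect of over 35% in size.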 Put shortly:
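Deubiquitinase activity followed as kinetic rhodamine fluorescence release from 150 nM Ub-Rho. 1 nM USP1/UAF1 with compound, after 15 min room-temperature preincubation, in HEPES pH 7.8 buffer containing TCEP, EDTA, BSA and Tween-20.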

Assay [7] has as its target Cytochrome P450 3A4 (Homo sapiens) (UniProt P08684). The experiment in a line: qHTS Assay for Activators of Cytochrome P450 3A4 (AID 885). Note: nearly all actives have a fitted effect of over 65% in size. Put shortly: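 Steps: enzyme/substrate mix dispensed; compound added, 10 min RT; NADPH regeneration solution added, 60 min RT; luciferin detection buffer stops reaction; 20 min later luminescence measured.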
Assay [8] deals with Cytochrome P450 2C19 (Homo sapiens) (UniProt P33261). The assay can be described thus: qHTS Assay for Inhibitors and Substrates of Cytochrome P450 2C19 (AID 899). Note: nearly all actives have a fitted effect of over 60% in size. Note: potency is the fitted concentration of half-maximal effect. Put shortly: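 Signal comes from luciferase acting on luciferin released by CYP2C19-mediated hydroxylation of Luciferin-H EGE, 10uM (KM). Assay mix: 5nM enzyme, 50mM KPO4; 60 min at 37C with NADPH regeneration. Data normalized against 57uM ketoconazole.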

Assay [9] has as its target DNA dC->dU-editing enzyme APOBEC-3G (Homo sapiens) (UniProt Q9HC16). The assay can be described thus: qHTS for inhibitors of Vif-A3G interactions: Validation (AID 588379). The gist of the method: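 HeLa cells stably expressing Vif and A3G-eYFP, 700 cells/well, incubated overnight at 37 deg C, then exposed to compound overnight at 37 deg C. Inhibition of Vif-mediated degradation read as increased yellow fluorescence (Ex 488/Em 500-530) by laser-scanning cytometry.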

For assay [10], the target named is Cytochrome P450 2C9 (Homo sapiens) (UniProt P11712). The experiment in a line: qHTS Assay for Inhibitors and Substrates of Cytochrome P450 2C9 (AID 883). Note: nearly all actives have a fitted effect of over 60% in size. Note: potency is the fitted concentration of half-maximal effect. Put shortly:
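Signal: luciferase luminescence reporting luciferin produced by CYP2C9. Conditions: 10nM enzyme, Luciferin-H 100uM at KM, 25mM KPO4, 37C, 60 min NADPH-driven reaction. Reference: 57uM sulphaphenazole as 100% inhibition.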

In assay [11] the target is Cytochrome P450 2D6 (Homo sapiens) (UniProt P10635). The experiment in a line: qHTS Assay for Inhibitors and Substrates of Cytochrome P450 2D6 (AID 891).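 Note: luciferin methyl ether substrate demethylated by CYP2D6 with NADPH regeneration; nearly all actives have a fitted effect of over 60% in size.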 Put shortly:
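Human CYP2D6 (5 nM) with 30 uM Luciferin-ME EGE (at Km) in 100 mM KPO4, compound preincubated 10 min, then NADPH regeneration system for 60 min at room temperature. Luciferin read by luminescence; normalized to 1.43 uM quinidine.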

Unmarked numbers belong to inactive results. Inconclusive results are not listed. The source made the active and inactive calls. Unless noted, calls come from the whole dose curve; as a rule, active = well fitted curve in the direction sought with a large enough effect; inconclusive = small, poorly fitted or top-dose-only effect, or another doubt; inactive = no such curve, though single readings can be large; an effect the other way counts as inactive or inconclusive.

Sequence of Cytochrome P450 3A4 (Homo sapiens) (P08684 whole entry, looked up): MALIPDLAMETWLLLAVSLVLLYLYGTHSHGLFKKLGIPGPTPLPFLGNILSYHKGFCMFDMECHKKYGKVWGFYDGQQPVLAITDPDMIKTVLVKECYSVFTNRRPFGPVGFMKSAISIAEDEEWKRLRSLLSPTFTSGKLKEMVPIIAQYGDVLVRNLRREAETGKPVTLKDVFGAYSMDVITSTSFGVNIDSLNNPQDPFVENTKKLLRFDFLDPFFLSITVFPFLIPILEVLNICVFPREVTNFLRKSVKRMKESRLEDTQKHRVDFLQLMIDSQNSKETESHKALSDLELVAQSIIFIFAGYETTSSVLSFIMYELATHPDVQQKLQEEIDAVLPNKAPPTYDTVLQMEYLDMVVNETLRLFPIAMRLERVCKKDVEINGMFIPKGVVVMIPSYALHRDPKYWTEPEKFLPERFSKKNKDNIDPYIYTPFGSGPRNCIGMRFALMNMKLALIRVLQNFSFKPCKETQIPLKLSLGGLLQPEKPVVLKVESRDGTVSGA
Sequence of Glucocorticoid receptor (Homo sapiens) (P04150 whole entry, looked up, the tested form may be a part): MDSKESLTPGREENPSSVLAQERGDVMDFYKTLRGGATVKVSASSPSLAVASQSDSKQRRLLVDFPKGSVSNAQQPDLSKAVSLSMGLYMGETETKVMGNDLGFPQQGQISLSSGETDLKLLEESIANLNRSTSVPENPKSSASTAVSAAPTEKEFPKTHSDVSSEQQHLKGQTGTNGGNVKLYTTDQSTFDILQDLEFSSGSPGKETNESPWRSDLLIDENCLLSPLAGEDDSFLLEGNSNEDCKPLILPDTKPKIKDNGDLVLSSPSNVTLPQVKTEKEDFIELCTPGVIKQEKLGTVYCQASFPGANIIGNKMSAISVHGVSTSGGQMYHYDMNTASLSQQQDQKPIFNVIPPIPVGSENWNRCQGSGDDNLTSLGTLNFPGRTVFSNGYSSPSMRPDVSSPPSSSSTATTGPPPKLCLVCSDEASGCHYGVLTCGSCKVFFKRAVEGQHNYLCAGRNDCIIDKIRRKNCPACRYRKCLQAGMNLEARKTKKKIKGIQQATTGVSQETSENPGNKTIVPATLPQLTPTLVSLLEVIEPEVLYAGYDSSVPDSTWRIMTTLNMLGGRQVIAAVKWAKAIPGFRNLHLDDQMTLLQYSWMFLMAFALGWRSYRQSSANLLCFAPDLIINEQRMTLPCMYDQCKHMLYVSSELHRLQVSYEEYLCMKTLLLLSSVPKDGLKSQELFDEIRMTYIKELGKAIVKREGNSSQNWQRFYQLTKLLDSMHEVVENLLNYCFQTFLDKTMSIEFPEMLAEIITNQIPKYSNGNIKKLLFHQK
Sequence of Cytochrome P450 2C19 (Homo sapiens) (P33261 whole entry, looked up): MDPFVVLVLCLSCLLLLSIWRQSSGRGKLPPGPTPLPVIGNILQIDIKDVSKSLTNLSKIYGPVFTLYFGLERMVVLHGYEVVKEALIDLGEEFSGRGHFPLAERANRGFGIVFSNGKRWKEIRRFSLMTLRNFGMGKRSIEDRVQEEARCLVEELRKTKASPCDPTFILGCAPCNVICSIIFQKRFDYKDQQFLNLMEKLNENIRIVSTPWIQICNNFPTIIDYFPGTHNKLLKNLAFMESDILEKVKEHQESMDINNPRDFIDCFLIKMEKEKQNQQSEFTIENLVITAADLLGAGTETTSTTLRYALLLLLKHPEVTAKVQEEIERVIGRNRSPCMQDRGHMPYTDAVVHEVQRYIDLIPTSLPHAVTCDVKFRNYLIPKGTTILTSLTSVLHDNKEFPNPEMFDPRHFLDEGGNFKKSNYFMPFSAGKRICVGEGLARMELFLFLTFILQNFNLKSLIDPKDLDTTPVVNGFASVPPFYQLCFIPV
Sequence of Cytochrome P450 2D6 (Homo sapiens) (P10635 whole entry, looked up): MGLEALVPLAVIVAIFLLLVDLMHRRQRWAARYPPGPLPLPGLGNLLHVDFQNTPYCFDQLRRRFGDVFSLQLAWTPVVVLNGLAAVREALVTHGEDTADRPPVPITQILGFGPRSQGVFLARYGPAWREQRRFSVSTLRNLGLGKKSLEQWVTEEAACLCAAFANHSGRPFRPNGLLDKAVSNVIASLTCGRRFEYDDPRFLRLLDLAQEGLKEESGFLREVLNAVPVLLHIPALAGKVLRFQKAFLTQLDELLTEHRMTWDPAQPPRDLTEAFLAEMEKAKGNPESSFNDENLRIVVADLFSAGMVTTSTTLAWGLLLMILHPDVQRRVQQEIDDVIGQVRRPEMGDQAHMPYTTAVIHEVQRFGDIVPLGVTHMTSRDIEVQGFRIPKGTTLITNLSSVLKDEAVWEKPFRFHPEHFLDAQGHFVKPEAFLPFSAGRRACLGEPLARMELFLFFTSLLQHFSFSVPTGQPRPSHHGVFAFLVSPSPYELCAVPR
Sequence of Cytochrome P450 1A2 (Homo sapiens) (P05177 whole entry, looked up): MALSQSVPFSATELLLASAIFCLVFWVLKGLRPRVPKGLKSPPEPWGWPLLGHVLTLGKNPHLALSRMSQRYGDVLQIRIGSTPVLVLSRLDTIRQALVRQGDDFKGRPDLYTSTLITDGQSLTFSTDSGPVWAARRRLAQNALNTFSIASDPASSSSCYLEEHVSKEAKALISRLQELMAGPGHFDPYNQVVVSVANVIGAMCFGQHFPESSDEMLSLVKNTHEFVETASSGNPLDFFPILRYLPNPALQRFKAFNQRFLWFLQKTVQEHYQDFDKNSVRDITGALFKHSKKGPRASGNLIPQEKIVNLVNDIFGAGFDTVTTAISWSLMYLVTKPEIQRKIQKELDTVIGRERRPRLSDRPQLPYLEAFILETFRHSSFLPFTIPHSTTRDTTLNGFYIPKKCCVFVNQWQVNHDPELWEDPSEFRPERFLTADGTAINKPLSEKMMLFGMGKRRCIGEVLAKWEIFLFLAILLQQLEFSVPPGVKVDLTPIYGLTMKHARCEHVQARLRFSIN
Sequence of 3',5'-cyclic-AMP phosphodiesterase 4B (Homo sapiens) (Q07343 whole entry, looked up): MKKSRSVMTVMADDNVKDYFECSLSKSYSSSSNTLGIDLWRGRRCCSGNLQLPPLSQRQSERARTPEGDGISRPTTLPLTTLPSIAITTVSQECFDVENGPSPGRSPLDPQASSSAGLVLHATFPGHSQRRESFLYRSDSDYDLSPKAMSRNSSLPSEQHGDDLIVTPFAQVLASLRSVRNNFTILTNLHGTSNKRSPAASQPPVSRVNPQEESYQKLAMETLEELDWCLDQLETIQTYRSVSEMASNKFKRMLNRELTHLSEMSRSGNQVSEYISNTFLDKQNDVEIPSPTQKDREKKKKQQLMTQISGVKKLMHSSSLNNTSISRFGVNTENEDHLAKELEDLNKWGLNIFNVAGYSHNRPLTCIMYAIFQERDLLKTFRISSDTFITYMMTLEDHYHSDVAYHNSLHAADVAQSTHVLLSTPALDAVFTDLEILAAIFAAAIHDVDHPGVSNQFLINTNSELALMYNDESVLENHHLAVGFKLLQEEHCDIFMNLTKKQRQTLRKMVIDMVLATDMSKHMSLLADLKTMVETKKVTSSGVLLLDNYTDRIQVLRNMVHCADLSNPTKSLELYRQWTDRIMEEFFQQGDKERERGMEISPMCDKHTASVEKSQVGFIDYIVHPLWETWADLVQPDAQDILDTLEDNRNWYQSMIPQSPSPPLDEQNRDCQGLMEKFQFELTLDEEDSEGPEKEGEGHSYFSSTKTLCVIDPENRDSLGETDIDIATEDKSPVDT
Sequence of DNA dC->dU-editing enzyme APOBEC-3G (Homo sapiens) (Q9HC16 whole entry, looked up): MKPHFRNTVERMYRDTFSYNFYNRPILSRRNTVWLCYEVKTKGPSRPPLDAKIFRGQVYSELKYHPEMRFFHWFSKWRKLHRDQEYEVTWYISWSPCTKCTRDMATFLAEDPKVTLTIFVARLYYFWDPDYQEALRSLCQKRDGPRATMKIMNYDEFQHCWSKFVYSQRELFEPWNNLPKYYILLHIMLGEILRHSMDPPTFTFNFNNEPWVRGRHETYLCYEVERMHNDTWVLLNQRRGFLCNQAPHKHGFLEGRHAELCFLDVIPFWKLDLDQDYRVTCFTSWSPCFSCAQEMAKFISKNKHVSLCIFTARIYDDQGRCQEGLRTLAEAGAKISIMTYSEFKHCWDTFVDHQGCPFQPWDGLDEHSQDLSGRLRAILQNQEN
Sequence of Cytochrome P450 2C9 (Homo sapiens) (P11712 whole entry, looked up): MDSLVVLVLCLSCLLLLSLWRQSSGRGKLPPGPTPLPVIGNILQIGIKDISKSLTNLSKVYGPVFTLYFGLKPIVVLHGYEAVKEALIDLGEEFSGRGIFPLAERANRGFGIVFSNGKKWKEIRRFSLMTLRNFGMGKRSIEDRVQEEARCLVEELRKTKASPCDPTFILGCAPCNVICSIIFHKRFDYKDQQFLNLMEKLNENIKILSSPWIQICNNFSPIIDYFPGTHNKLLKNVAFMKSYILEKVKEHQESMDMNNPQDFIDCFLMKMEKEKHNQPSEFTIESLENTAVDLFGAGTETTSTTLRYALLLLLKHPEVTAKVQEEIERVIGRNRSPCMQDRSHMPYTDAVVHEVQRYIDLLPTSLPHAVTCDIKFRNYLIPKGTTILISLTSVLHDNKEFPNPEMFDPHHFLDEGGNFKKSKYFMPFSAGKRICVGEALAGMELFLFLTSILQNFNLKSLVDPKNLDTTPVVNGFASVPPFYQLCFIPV

For `O[C@@H]1[C@@H]2c3cc4c(cc3CN3CCC(=C[C@@H]1O)[C@H]23)OCO4`, the Potency in assay [1] was 15.8 µM (active); in [2], over 20.6 µM; in [3] it was over 20.6 µM. Moreover, the Potency result in assay [4], in assay [5] and in [6] was “inactive” throughout.

Consider `COc1cc2ccc(=O)oc2c(O)c1OCC=C(C)C`, for which the Potency is 1.58 µM (active) in [1], over 46 µM in assay [2], over 46 µM in assay [3] and 10 µM (active) in [8]. For the same compound, the Potency result in assay [4], in assay [5] and in [7] was “inactive” in each case. Moreover, the outcome in [9] was inactive.

Regarding `COc1cc(C(=O)O[C@@H]2CC(C)=CC[C@@]3(C)CC[C@](O)(C(C)C)[C@H]23)ccc1O`, the Potency in assay [1] was 15.8 µM (active); in assay [2] it was over 46 µM; in assay [3], over 46 µM; in [10] it was 15.8 µM (active). Besides, the Potency entry in assay [4] and in assay [5] was “inactive” each time.

As to `C[C@@H]1C(=O)O[C@@H]2C[C@@]34[C@H]5C[C@@H](C(C)(C)C)[C@@]36[C@@H](OC(=O)[C@@H]6O)O[C@]4(C(=O)O5)[C@@]12O`, the Potency entry in assay [1] and in [4] was “inactive” each time. The Potency in assay [2] and in [3] was over 46 µM each time.

Consider `COc1ccccc1-c1oc2ccccc2c(=O)c1OC`, for which the Potency in [1] is 0.2 µM (active); in [2], over 46 µM; in assay [3], over 46 µM; in [10] it was 25.1 µM (active); in assay [8], 7.94 µM (active). In addition, the Potency result in assay [4], in assay [7] and in assay [11] was “inactive” each time. For the same compound, the compound was called inactive in [9].

`O=c1c(O)c(-c2ccc(O)cc2)oc2cc(O)ccc12`: the Potency was 0.1 µM (active) in assay [1]; over 46 µM in [2]; over 46 µM in assay [3]; 10 µM (active) in assay [10]; 15.8 µM (active) in [8]. For the same compound, the Potency result in assay [4], in assay [5] and in [7] was “inactive” each time. For the same compound, the call in assay [9] was inactive.

In the case of `C=C(CO)[C@H]1Cc2c(ccc3c2O[C@H]2COc4cc(OC)c(OC)cc4[C@@H]2C3=O)O1`, the Potency entry in assay [1], in assay [4], in assay [5], in assay [10] and in [11] was “inactive” throughout. In addition, the Potency in assay [2] and in assay [3] was over 46 µM each time.

With `C=C1CC[C@@H]2[C@](C)(CC[C@@H](O)[C@]2(C)CO)[C@@H]1C/C=C1/C(=O)OC[C@H]1O`, the Potency entry in assay [1], in assay [4], in assay [5], in [10], in assay [11] and in assay [8] was “inactive” each time. In addition, the Potency in assay [2] and in assay [3] was over 46 µM each time.
